System: Plasmodium falciparum
Test: GSK_TCMDC: Inhibition of Plasmodium falciparum 3D7 in whole red blood cells, using parasite LDH activity as an index of growth. Test compounds present at 2uM
Type: functional

Structure (SMILES) | Inhibition [%]
CS(=O)(=O)Nc1ccc2[nH]cc(C3CCN(CC4CCN(C(=O)/C=C/c5ccc(Cl)c(Cl)c5)CC4)CC3)c2c1 | 100
COC(=O)/C=C/c1ccc(CC(C)NCC(O)c2cccc(Br)c2)cc1 (centres undefined) | 97
CN(c1cc(NC(=O)c2ccc(F)cc2)ccn1)C1CCN(Cc2ccc(C#N)cc2)CC1.O=C(O)C(F)(F)F | 87
c1ccc(C(OCCC2CCN(Cc3cccnc3)CC2)c2ccccc2)cc1 | 99
COC(=O)c1ccc(CC(C)NCC(O)c2ccc(Cl)c(Cl)c2)cc1 (centres undefined) | 87
O=C(NC1CCC(CN2CCC(c3c[nH]c4ccccc34)CC2)CC1)c1cc2cccc([N+](=O)[O-])c2[nH]1 (centres undefined) | 100
Cl.c1ccc2c(NCCCCCCCCCNc3c4ccccc4nc4ccccc34)c3ccccc3nc2c1 | 100
CCOC(=O)c1c(CN2CCN(C)CC2)n(Cc2ccccc2)c2cc(Br)c(O)cc12 | 100
CCOC(=O)c1c(C)n(C2CCCCC2)c2cc(Br)c(O)cc12 | 98
CCCCCOc1ccc(CC(C)NCC(O)c2cccc(Cl)c2)cc1 (centres undefined) | 100
CCCCCC(C)C(C)c1cc(O)c2c(c1)OC(C)(C)c1cnccc1-2.Cl (centres undefined) | 94
CN(C)CCC(=O)c1ccccc1.Cl | 100
Oc1ccc(CN2CCN(CCOC(c3ccccc3)c3ccc(Cl)cc3)CC2)cc1Cl (centres undefined) | 98
CCOC(C(=O)OCC1CCCN1C)(c1ccccc1)c1ccccc1 (centres undefined) | 97
Cc1ccc(C)c(C=CC(=O)NC2CCC(CN3CCC(c4c[nH]c5ccccc45)CC3)CC2)c1 (centres undefined) | 100
CC(C)CNCc1cccc(-c2cccc(CN(C(=O)Nc3ccccc3)C3CCN(Cc4ccccc4)CC3)c2)c1.O=C(O)C(F)(F)F | 100
O=C(COc1ccc(Cl)cc1)N1CCC(CN2CCC(c3c[nH]c4ccccc34)CC2)CC1 | 89
Cc1ccc(CC(C)NCC(O)c2cccc(Cl)c2)cc1F.Cl (centres undefined) | 95
COCCNCc1ccc(-c2ccc(CN(C(=O)Nc3ccccc3)C3CCN(Cc4ccccc4)CC3)cc2)cc1.O=C(O)C(F)(F)F | 98
CC(C)CNCc1ccc(-c2cccc(CN(C(=O)CCC3CCCC3)C3CCN(Cc4ccccc4)CC3)c2)cc1.O=C(O)C(F)(F)F | 100
O=C(C=Cc1ccccc1C(F)(F)F)NC1CCC(CN2CCC(c3c[nH]c4ccccc34)CC2)CC1 (centres undefined) | 100
Oc1ccccc1CN1CCC(CCOC(c2ccccc2)c2ccc(Cl)cc2)CC1 (centres undefined) | 97
O=C(NC1CCC(CN2CCC(c3c[nH]c4ccccc34)CC2)CC1)c1cc(-c2cccc(Cl)c2)n(-c2ccc(Cl)cc2Cl)n1 (centres undefined) | 81
COC(C(=O)OCCC1CCCN1C)(c1ccccc1)c1ccccc1 (centres undefined) | 98

Reference: ChEMBL document CHEMBL1157539, “Thousands of chemical starting points for antimalarial lead identification” (Nature, 2010)
